# “And” between values parts separate entries of the source, which are not always exact repeats. Equal entries are not always repeated. The source made the active and inactive calls. Unless noted, no stated cut-off is given here; in the data, active means inhibition above about 80%; inactive means the rest.
# Legend:
# [1] = LFS_MB_P medulloblastoma growth inhibition, cell-based, chromothripsis tumors, cisplatin or BGB combos (AID 1671449); conditions: LFS_MB_P medulloblastoma cells;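 further: cells exposed for 96 hours; 0% = vehicle DMSO and 100% = killing by high DMSO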
# [2] = HDN33 neuroblastoma growth inhibition, cell-based, chromothripsis tumors, cisplatin or BGB combos (AID 1671450); conditions: HDN33 neuroblastoma cells, stronger effect = higher value;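 further: cells exposed to compound for four days; 0% = vehicle DMSO and 100% = cell killing by high DMSO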
# [3] = ICB984 medulloblastoma cell growth inhibition, synergistic combos for chromothripsis tumors, cisplatin or BGB combos (AID 1671451; call rule not given here;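 further: cells exposed for 96 hours before readout; 0% = vehicle DMSO and 100% = killing by high DMSO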); conditions: ICB984 medulloblastoma cells, drug combinations, stronger effect = higher value
# [4] = LFS_MB_1R medulloblastoma cell growth inhibition, synergistic combos for chromothripsis tumors, cisplatin or BGB combos (AID 1671452); conditions: LFS_MB_1R medulloblastoma cells, stronger effect = higher value;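 further: cells exposed for 96 hours before readout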
# [5] = HTB85 osteosarcoma cell growth inhibition, synergistic combos for chromothripsis tumors, BGB or cisplatin IC20 combos (AID 1671453); conditions: HTB85 osteosarcoma cells, drug combinations, stronger effect = higher value;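 further: cells exposed for 96 hours before readout; 0% = vehicle DMSO and 100% = high DMSO killing control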
# [6] = CRL2098 osteosarcoma cell growth inhibition, synergistic combos for chromothripsis tumors, BGB or cisplatin IC20 combos (AID 1671454); conditions: CRL2098 osteosarcoma cells, drug combinations, stronger effect = higher value;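 further: cells exposed for 96 h before readout; 0% = vehicle DMSO and 100% = killing by high DMSO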
# [7] = HD-MB03 medulloblastoma cell growth inhibition, synergistic combos for chromothripsis tumors, BGB or cisplatin IC20 combos (AID 1671455; in the data active means inhibition above about 83%;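 further: 0% = vehicle DMSO and 100% = high DMSO as cytotoxic control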); conditions: HD-MB03 medulloblastoma cells, stronger effect = higher value
# [8] = UWB1.289 ovarian carcinoma cell growth inhibition, synergistic combos for chromothripsis tumors, BGB or cisplatin combos (AID 1671456); conditions: UWB1.289 ovarian carcinoma cells, stronger effect = higher value;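 further: cells exposed to compound for four days; 0% = vehicle DMSO and 100% = killing by high DMSO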
# [9] = LFS_MB_2R medulloblastoma cell growth inhibition, synergistic combos for chromothripsis tumors, cisplatin combos (AID 1671457); conditions: LFS_MB_2R medulloblastoma cells, stronger effect = higher value;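 further: cells exposed to compound for four days before readout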
# [10] = MDA-MB-436 breast carcinoma cell growth inhibition, synergistic combos for chromothripsis tumors, BGB or cisplatin combos (AID 1671458; call rule not given here;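 further: cells exposed for 96 hours; 0% = vehicle DMSO and 100% = killing by high DMSO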); conditions: MDA-MB-436 breast carcinoma growth inhibition, drug combinations, stronger effect = higher value
# [11] = UWB1.289_BRCA1 ovarian cancer growth, cell-based, BGB or cisplatin combinations (AID 1671459); conditions: UWB1.289 BRCA1 ovarian carcinoma, drug combinations, stronger effect = higher value
# [12] = human astrocyte viability loss, single and combined drugs, cytotoxicity control for chromothriptic childhood tumor combination screen, cell-based, BGB or cisplatin IC20 combos (AID 1671460); conditions: Human astrocytes, drug combinations, stronger effect = higher value;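 further: cells exposed to compounds for 96 hours before viability readout; 0% = vehicle and 100% = killing control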
# [13] = growth inhibition of BT084 medulloblastoma cells, cell-based, ICGC_MB145, cisplatin and BGB IC40 combos (AID 1671461); conditions: drug combinations, stronger effect = higher value;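 further: cells exposed to drugs for 96 hours; 0% = vehicle DMSO and 100% = high DMSO full killing control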
# [14] = growth inhibition of RCMB18 medulloblastoma cells, cell-based, cisplatin and BGB IC40 combos (AID 1671462); conditions: stronger effect = higher value;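 further: cells exposed to compound for four days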
# [15] = growth inhibition of CRL1545 osteosarcoma cells, cell-based, cisplatin and BGB IC20 combos (AID 1671464); conditions: stronger effect = higher value;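 further: cells exposed to compound for 96 hours before readout; 0% = vehicle DMSO and 100% = high DMSO killing control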
# [16] = at 0.5 µM, stronger effect = higher value
# [17] = measured here: combination with BGB IC20, at 0.005 µM
# [18] = measured here: combination with BGB IC40, at 0.005 µM
# [19] = measured here: combination with BGB IC40, at 0.05 µM
# [20] = measured here: combination with cisplatin, at 0.5 µM, stronger effect = higher value
# [21] = measured here: combination with cisplatin, at 5 µM, stronger effect = higher value
# [22] = measured here: with BGB IC20 combination, at 0.5 µM
# [23] = measured here: with cisplatin IC20 combination, at 0.5 µM
# [24] = measured here: 5 uM single agent, at 5 µM
# [25] = measured here: combination with cisplatin, at 0.5 µM
# [26] = measured here: combination with cisplatin, at 5 µM
# [27] = measured here: with BGB IC20, at 0.5 µM
# [28] = measured here: with BGB IC20, at 5 µM
# [29] = measured here: with cisplatin IC20, at 0.5 µM
# [30] = measured here: with cisplatin IC20, at 5 µM
# [31] = measured here: combination with BGB at IC20, at 0.5 µM
# [32] = measured here: combination with cisplatin at IC20, at 0.5 µM
# [33] = measured here: combo with BGB at IC20, at 0.5 µM
# [34] = measured here: combo with cisplatin at IC20, at 0.5 µM
# [35] = measured here: inhibition with BGB combination, at 0.05 µM
# [36] = measured here: inhibition with cisplatin combination, at 0.05 µM
# [37] = measured here: BGB combination, at 0.5 µM
# [38] = measured here: BGB combination, at 5 µM
# [39] = measured here: cisplatin combination, at 0.5 µM
# [40] = measured here: cisplatin combination, at 5 µM
# [41] = BGB combination, concentration series, at 5 µM
# [42] = cisplatin combination, concentration series, at 5 µM
# [43] = measured here: combo with BGB IC20, at 0.5 µM
# [44] = measured here: combo with cisplatin IC20, at 0.5 µM
# [45] = cisplatin combination, at 0.5 µM
# [46] = measured here: BGB IC40 combination 0.05 uM, at 0.05 µM
# [47] = measured here: BGB IC40 combination, at 0.05 µM
smiles,measurement,setting,value
CC1(C)C(C(=O)Nc2ccc(S(=O)(=O)c3ccc(NC(=O)C4C(C)(C)C4(C)C)cc3)cc2)C1(C)C,inhibition,[1]; [16],-7.93% (inactive)
same,inhibition,[1]; [17],-18.4%
same,inhibition,[1]; [18],-46.1%
same,inhibition,[1]; [19],-26.3%
same,inhibition,[1]; [20],-30.9%
same,inhibition,[1]; [21],-41.5%
same,inhibition,"[2]; BGB combo, at 5 µM",-17.4%
same,inhibition,[2]; at 0.5 µM,-53.9% (inactive)
same,inhibition,"[2]; cisplatin combo, at 5 µM",-66.6%
same,inhibition,[2]; [22],-56.4%
same,inhibition,[2]; [23],-51.1%
same,inhibition,"[2]; single agent, at 5 µM",-24.6%
same,inhibition,"[3]; BGB IC20 combo, at 0.005 µM",-19.6%
same,inhibition,"[3]; BGB IC40 combo, at 0.005 µM",-21.6%
same,inhibition,"[3]; BGB IC40 combo, at 0.05 µM",0.527%
same,inhibition,[3]; at 0.5 µM,-22.6% (inactive)
same,inhibition,"[3]; cisplatin combo, at 0.05 µM",-4.5%
same,inhibition,"[3]; cisplatin combo, at 0.5 µM",-42.3%
same,inhibition,"[3]; cisplatin combo, at 5 µM",-31.4%
same,inhibition,[3]; [24],-26.8%
same,inhibition,[4]; at 0.5 µM,-36.5% (inactive)
same,inhibition,[4]; [19],-27.2%
same,inhibition,[4]; [25],-46.1%
same,inhibition,[4]; [26],-61.4%
same,inhibition,[5]; at 0.5 µM,-37.5% (inactive)
same,inhibition,[5]; [27],-37%
same,inhibition,[5]; [28],-16.1%
same,inhibition,[5]; [29],-31.9%
same,inhibition,[5]; [30],-19.7%
same,inhibition,"[5]; single agent, at 5 µM",-8.34%
same,inhibition,[6]; at 0.5 µM,-53.9% (inactive)
same,inhibition,[6]; [31],-51.4%
same,inhibition,[6]; [32],-77.7%
same,inhibition,[7]; at 0.5 µM,-19.9% (inactive)
same,inhibition,[7]; [33],-12.1%
same,inhibition,[7]; [34],-33.5%
same,inhibition,[8]; at 0.5 µM,-16.5% (inactive)
same,inhibition,[8]; [35],-34%
same,inhibition,[8]; [36],-37.9%
same,inhibition,[9]; at 0.5 µM,-14.5% (inactive)
same,inhibition,[9]; [25],-16.8%
same,inhibition,[9]; [26],-6.76%
same,inhibition,[10]; at 0.5 µM,-18.2% (inactive)
same,inhibition,[10]; [37],-21%
same,inhibition,[10]; [38],-4.44%
same,inhibition,[10]; [39],-40.7%
same,inhibition,[10]; [40],-26%
same,inhibition,[11]; [41],2.97%
same,inhibition,[11]; at 0.5 µM,-24.5% (inactive)
same,inhibition,[11]; [42],-16%
same,inhibition,[12]; at 0.5 µM,4.8% (inactive)
same,inhibition,[12]; [43],12.4%
same,inhibition,[12]; [44],-16.1%
same,inhibition,[13]; at 0.5 µM,-6.8% (inactive)
same,inhibition,[13]; [45],-4.81%
same,inhibition,"[13]; cisplatin combination, at 5 µM",-82%
same,inhibition,[13]; [46],-20.9%
same,inhibition,"[13]; single agent, at 5 µM",2.54%
same,inhibition,[14]; at 0.5 µM,-8.5% (inactive)
same,inhibition,"[14]; cisplatin combo, at 5 µM",-42.1%
same,inhibition,[14]; [47],3.16%
same,inhibition,[14]; [25],-23.3%
same,inhibition,"[14]; single agent, at 5 µM",22.7%
same,inhibition,[15]; at 0.5 µM,-34.4% (inactive)
same,inhibition,[15]; [22],-61.8%
same,inhibition,[15]; [23],-22.6%
same,inhibition,"[15]; single agent, at 0.05 µM",-37.3%
same,inhibition,"[15]; single agent, at 5 µM",14.2%
COc1cc([C@@H]2c3cc4c(cc3[C@H](O)[C@H]3COC(=O)[C@H]23)OCO4)cc(OC)c1O,inhibition,[1]; [16],-9.98% (inactive) and 8.43% (inactive)
same,inhibition,[1]; [17],-2.59% and -6.87%
same,inhibition,[1]; [18],7.46% and -20.3%
same,inhibition,[1]; [19],35.2% and -17%
same,inhibition,[1]; [20],-26% and 12.8%
same,inhibition,[1]; [21],48% and 29.7%
same,inhibition,"[2]; BGB combo, at 5 µM",64.5% and 57.8%
same,inhibition,[2]; at 0.5 µM,76% (inactive) and 68.9% (inactive)
same,inhibition,"[2]; cisplatin combo, at 5 µM",60.1% and 62.6%
same,inhibition,[2]; [22],66.9% and 60.4%
same,inhibition,[2]; [23],69% and 58.6%
same,inhibition,"[2]; single agent, at 5 µM",77.6% and 81.6%
same,inhibition,"[3]; BGB IC20 combo, at 0.005 µM",12.7% and -7.66%
same,inhibition,"[3]; BGB IC40 combo, at 0.005 µM",1.81% and -7.75%
same,inhibition,"[3]; BGB IC40 combo, at 0.05 µM",4.84% and 20.6%
same,inhibition,[3]; at 0.5 µM,-16.8% (inactive) and -20% (inactive)
same,inhibition,"[3]; cisplatin combo, at 0.05 µM",1.07% and 20.6%
same,inhibition,"[3]; cisplatin combo, at 0.5 µM",-39.6% and -30.5%
same,inhibition,"[3]; cisplatin combo, at 5 µM",-37.8% and -5.3%
same,inhibition,[3]; [24],0.691% and -3.02%
same,inhibition,[4]; at 0.5 µM,4.95% (inactive) and 4.02% (inactive)
same,inhibition,[4]; [19],-9.68% and 4.85%
same,inhibition,[4]; [25],-26.6% and 18%
same,inhibition,[4]; [26],44.6% and 52.8%
same,inhibition,[5]; at 0.5 µM,70% (inactive) and 60.4% (inactive)
same,inhibition,[5]; [27],56.9% and 41.3%
same,inhibition,[5]; [28],58.2% and 51.8%
same,inhibition,[5]; [29],60.9% and 54%
same,inhibition,[5]; [30],70.5% and 80%
same,inhibition,"[5]; single agent, at 5 µM",87% and 84.5%
same,inhibition,[6]; at 0.5 µM,57.9% (inactive) and 29.8% (inactive)
same,inhibition,[6]; [31],50.3% and 29.8%
same,inhibition,[6]; [32],57.2% and 5.54%
same,inhibition,[7]; at 0.5 µM,71.7% (inactive) and 69.2% (inactive)
same,inhibition,[7]; [33],61.9% and 65.3%
same,inhibition,[7]; [34],71.7% and 65.8%
same,inhibition,[8]; at 0.5 µM,44% (inactive) and 35.9% (inactive)
same,inhibition,[8]; [35],-0.844% and 8.28%
same,inhibition,[8]; [36],0.424% and -0.759%
same,inhibition,[9]; at 0.5 µM,13.5% (inactive) and -0.16% (inactive)
same,inhibition,[9]; [25],23.7% and 7.38%
same,inhibition,[9]; [26],37.2% and 35.6%
same,inhibition,[10]; at 0.5 µM,56.1% (inactive) and 45.1% (inactive)
same,inhibition,[10]; [37],36% and 23.1%
same,inhibition,[10]; [38],45.8% and 43.9%
same,inhibition,[10]; [39],63.1% and 44.6%
same,inhibition,[10]; [40],70.8% and 69%
same,inhibition,[11]; [41],55.3% and 54.8%
same,inhibition,[11]; at 0.5 µM,51.6% (inactive) and 46.7% (inactive)
same,inhibition,[11]; [42],64.1% and 63.1%
same,inhibition,[12]; at 0.5 µM,69.7% (inactive) and 62.4% (inactive)
same,inhibition,[12]; [43],66.6% and 57.1%
same,inhibition,[12]; [44],62.5% and 52.4%
same,inhibition,[13]; at 0.5 µM,23.1% (inactive) and 7.97% (inactive)
same,inhibition,[13]; [45],-0.605% and 4.61%
same,inhibition,"[13]; cisplatin combination, at 5 µM",43.4% and 22.5%
same,inhibition,[13]; [46],7.15% and -9.48%
same,inhibition,"[13]; single agent, at 5 µM",73.2% and 24.9%
same,inhibition,[14]; at 0.5 µM,6.51% (inactive) and -0.09% (inactive)
same,inhibition,"[14]; cisplatin combo, at 5 µM",39.6% and 46.7%
same,inhibition,[14]; [47],-8.85% and -7.39%
same,inhibition,[14]; [25],22% and 15.3%
same,inhibition,"[14]; single agent, at 5 µM",43.2% and -3.33%
same,inhibition,[15]; at 0.5 µM,56.5% (inactive) and 47% (inactive)
same,inhibition,[15]; [22],55% and 43.8%
same,inhibition,[15]; [23],57.3% and 48.6%
same,inhibition,"[15]; single agent, at 0.05 µM",-5.66% and 32.2%
same,inhibition,"[15]; single agent, at 5 µM",83% and 76.2%
